# According to PubChem BioAssay (NCATS):
# Values joined by “and” are separate entries in the source; they are usually repeats but may differ in a detail not shown here. Identical values can stand only once. Inconclusive results are not listed. Active and inactive are the calls of the source. Unless noted, the call rests on the fitted dose curve; in most records, active means well fitted curve in the direction sought with a large enough effect; inconclusive means small, poorly fitted or top-dose-only effect, or another doubt; inactive means no such curve, though single readings can be large; an effect the other way counts as inactive or inconclusive.
# Legend:
# [1] = qHTS to identify inhibitors of the type 1 interferon - major histocompatibility complex class I in skeletal muscle: primary screen against the NCATS Mechanism Interrogation Plate v5.0 (MIPE) Libary (AID 1347411); further: nearly all actives have a fitted effect of over 65% in size; further: potency means the concentration at half of the fitted maximal effect;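 on activity change, negative = inhibition: plate controls were vehicle for no effect and reference inhibitor for full effect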
# Method in brief: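 Luminescence from HiBiT-tagged endogenous HLA-B*08:01 served as the MHC class I read-out. CRISPR-engineered C25cl48 human myoblasts received 4.0 ng/ml IFN-beta plus compound for 24 hrs, with an 11-point, 1:3 series topping at 46 uM final.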
# [2] = Primary qHTS for inhibitors of nuclear receptor binding SET domain protein 2 (NSD2) in an isogenic RCH-ACV NSD2 p.E1099K mutant (9B) (AID 1645876); further: nearly all actives have a fitted effect of over 70% in size; further: potency means the concentration at half of the fitted maximal effect
# [3] = Primary qHTS for inhibitors of nuclear receptor binding SET domain protein 2 (NSD2) in an RCH-ACV wild type WT cells (2C) (AID 1645877); further: nearly all actives have a fitted effect of over 70% in size; further: potency means the concentration at half of the fitted maximal effect
# [4] = biological target: Glutathione peroxidase 1 (Homo sapiens) (UniProt P07203); experiment: Primary qHTS Assay for Inhibitors of Recombinant Selenoprotein Glutathione Peroxidase 1 (GPX1) (AID 1845191); further: nearly all actives have a fitted effect of over 65% in size
# Chain of Glutathione peroxidase 1 (Homo sapiens) (P07203 whole entry, looked up): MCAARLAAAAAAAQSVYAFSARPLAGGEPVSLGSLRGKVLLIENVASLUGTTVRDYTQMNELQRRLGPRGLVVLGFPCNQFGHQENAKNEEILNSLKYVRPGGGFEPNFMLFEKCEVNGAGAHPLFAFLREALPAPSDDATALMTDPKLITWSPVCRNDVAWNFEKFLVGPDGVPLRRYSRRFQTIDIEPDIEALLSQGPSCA
# Method in brief: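 Recombinant GPX1 (10 nM final) was preincubated with compound for 30 min at room temperature, then reacted with 1 mM GSH, 0.5 mM CHP, 0.5 mM NADPH and 100 nM glutathione reductase; NADPH fluorescence (340/450 nm) was read at 0 and 15 min.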
# [5] = biological target: Phospholipid hydroperoxide glutathione peroxidase GPX4 (Homo sapiens) (UniProt P36969); experiment: Primary qHTS Assay for Inhibitors of Recombinant Selenoprotein Glutathione Peroxidase 4 (GPX4) (AID 1845192); details: outcome: dose series up to 50 µM unless noted; further: nearly all actives have a fitted effect of over 65% in size; further: potency means the concentration at half of the fitted maximal effect; on activity change, negative = inhibition: on the % scale 0 is the no-effect control and ±100 the full control effect
# Chain of Phospholipid hydroperoxide glutathione peroxidase GPX4 (Homo sapiens) (P36969 whole entry, looked up): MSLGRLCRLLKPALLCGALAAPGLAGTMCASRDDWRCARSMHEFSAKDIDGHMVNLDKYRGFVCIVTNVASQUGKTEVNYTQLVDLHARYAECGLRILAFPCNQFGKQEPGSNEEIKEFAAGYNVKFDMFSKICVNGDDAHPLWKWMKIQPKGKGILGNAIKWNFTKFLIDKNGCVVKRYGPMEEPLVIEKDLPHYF
# Method in brief: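 GR-coupled readout: 100 nM GR, 1 mM GSH, 0.5 mM NADPH; NADPH fluorescence (ex 340/em 450 nm) read at t=0 and after 15 min RT. GPX4 200 nM, preincubated 30 min with compound; substrate 0.5 mM CHP.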
# [6] = qHTS drug screen for cell cycle checkpoint inhibitors in PARPi-resistant BRCA-mutant ovarian cancer cell lines. (AID 1963452; calls by dose curve; further: potency means the concentration at half of the fitted maximal effect); details: PEO1/OlaR viability, CellTiter-Glo luminescence, 96 h; for Z-AUC: stronger effect = lower value
# Method in brief: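 PEO1, PEO4 and PEO1/OlaR ovarian cancer cells, 600 per well, exposed 96 h at 37C to a dilution series. Viability read by CellTiter-Glo luminescence, normalized to DMSO and empty wells; activity summarized as Z-AUC.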
# [7] = qHTS assay to identify inhibitors of the type 1 interferon - major histocompatibility complex class I in skeletal muscle: Counter screen cell viability and HiBit confirmation (AID 1347412); details: iHSKM muscle cells + IFN-b, HiBiT or CellTiter-Glo, 24 h; for activity change, negative = inhibition: at 45.9 µM (top of the series); further: potency means the concentration at half of the fitted maximal effect; on activity change, negative = inhibition: on the % scale 0 is the no-effect control and ±100 the full control effect; on all read-outs here: nearly all actives have a fitted effect of over 60% in size
# Method in brief: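 Human myoblast knock-in line, 4.0 ng/ml IFN-beta stimulation, 24 h compound treatment. Endpoints: HiBiT lytic luminescence (HLA-B level) and CellTiter Glo (ATP). Dosing 12 concentrations, 3-fold steps, 46 uM highest final.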
# [8] = HPAF-II 24hr Apoptosis Induction qHTS against the NCATS CANVASS Library (AID 1347356); further: 0% is about no effect
# Method in brief: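 Luminescent caspase-3/7 signal (DEVD substrate, Caspase-Glo) served as read-out, taken 15 min after reagent addition to HPAF-II cells exposed 24 h to compounds.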
# [9] = HEK293 18hr Apoptosis Induction qHTS against the NCATS CANVASS Library (AID 1347357); further: 0% is about no effect
# Method in brief: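 Natural products applied to HEK293 for 18 hr; Caspase-Glo 3/7 readout.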
# [10] = HPAF-II 12hr Apoptosis Induction qHTS against the NCATS CANVASS Library (AID 1347358); further: 0% is about no effect
# Method in brief: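 500 HPAF-II cells/well; cmpds 11-pt; 12 hr, 37 degrees C/5% CO2; Caspase-Glo 3/7 added, 15 min RT dark; luminescence read. Doxorubicin titration as control.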
# [11] = HEK293 24hr Apoptosis Induction qHTS against the NCATS CANVASS Library (AID 1347359); further: 0% is about no effect
# Method in brief: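 HEK293 cells (500/well, DMEM + 10% FBS) were exposed to compounds in an 11-point series for 24 hours at 37 degrees C, then caspase-3/7 activity was read by Caspase-Glo DEVD luciferase luminescence after 15 min.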
# [12] = HPAF-II 18hr Apoptosis Induction qHTS against the NCATS CANVASS Library (AID 1347360); further: 0% is about no effect
# Method in brief: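 Luminescent DEVD-substrate signal, proportional to caspase activity, is measured in HPAF-II cells after 18-hour treatment across a concentration series; doxorubicin serves as control.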
# [13] = HEK293 12hr Apoptosis Induction qHTS against the NCATS CANVASS Library (AID 1347361); further: 0% is about no effect
# Method in brief: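 Luminescent caspase-3/7 signal, proportional to enzyme activity, was recorded from HEK293 cultures in DMEM + 10% FBS treated for 12 hours with titrated natural products (11 points). Doxorubicin (0.1nM - 4uM) served as control.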
# [14] = qHTS for ATAD5 Agonist screened against the NCATS CANVASS Library (AID 1347367);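 further: luciferase reporter driven by ATAD5 which rises upon DNA damage; 0% is about no effect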
# Method in brief: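 Genotoxicity was scored as increased ATAD5-luciferase luminescence in HEK293T after 16hr of exposure, with cell viability measured by fluorescence beforehand in the same well.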
# [15] = biological target: Nuclear receptor subfamily 1 group I member 3 (Homo sapiens) (UniProt Q14994); experiment: qHTS for Constitutive Androstane Receptor (CAR) Antagonist screened against the NCATS CANVASS Library (AID 1347372);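 further: cells stimulated with 50 nM CITCO agonist so inhibition reflects antagonism; on the % scale 0 is the no-effect control and ±100 the full control effect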
# Chain of Nuclear receptor subfamily 1 group I member 3 (Homo sapiens) (Q14994 whole entry, looked up): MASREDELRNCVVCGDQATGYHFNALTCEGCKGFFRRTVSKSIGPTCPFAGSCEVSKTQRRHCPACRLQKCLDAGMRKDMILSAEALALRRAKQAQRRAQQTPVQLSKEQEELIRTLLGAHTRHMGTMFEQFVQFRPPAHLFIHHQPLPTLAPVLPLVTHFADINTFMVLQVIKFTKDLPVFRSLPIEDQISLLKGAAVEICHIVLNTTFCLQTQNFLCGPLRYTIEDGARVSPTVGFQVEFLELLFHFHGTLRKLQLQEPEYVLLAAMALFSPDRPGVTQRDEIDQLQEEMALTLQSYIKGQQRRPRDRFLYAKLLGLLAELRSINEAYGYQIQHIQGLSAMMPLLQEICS
# Method in brief: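 HepG2 cells stably carrying hCAR and a CYP2B6-2.2kb luciferase reporter were exposed to compounds plus 50 nM CITCO for 24hr at 37C. CAR activity was read by ONE-Glo luminescence, with viability measured first by CellTiter-Fluor.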
# [16] = 10-beta competent E. coli microbial cell viability qHTS against the NCATS CANVASS Library (AID 1347376); further: 0% is about no effect
# Method in brief: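 E. coli 10-beta, 0.2 OD; cpds 11-pt; o/n 37C, 5% CO2; BacTiter-Glo 20 min RT; luminescence (ATP) = viable cells. Daunomycin ctrl.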
# [17] = Inflammasome Signaling qHTS Counterscreen: IL-1-beta AlphaLISA counterscreen against the NCATS CANVASS Library (AID 1347381);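 further: cell-free check with purified IL-1β in medium and no THP-1 cells; 0% is about no effect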
# Method in brief: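 Cell-free interference check: compounds added to medium spiked with 4 pg purified IL-1β. Anti-IL-1β acceptor beads (6 ug/mL) with 0.6 nM biotinylated antibody added for 1 h at RT, then streptavidin donor beads (24 ug/mL) for 30 min in the dark. AlphaLISA read at 680/615 nm.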
# [18] = Cytotoxicity qHTS for assessment of Hepg2 cells membrane integrity screened against the NCATS CANVASS Library (AID 1347387)
# Method in brief: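 qHTS, 11-pt conc. series, 0.59 nM - 46 uM final; HepG2 2000 cells/well, overnight attachment; 5 hr compound exposure 37C/5% CO2; CytoTox-ONE, 10 min RT; fluorescence ex560/em590 = LDH from damaged membranes.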
# [19] = qHTS for activators of dead-cell proteases activity screened against the NCATS CANVASS Library (AID 1347392);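 further: luminescence from protease leaking out of membrane-damaged cells cleaving impermeant substrate; 0% is about no effect; rising signal means more cytotoxicity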
# Method in brief: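 HepG2 cells (2000/well) attached 18 h at 37C, then exposed 5 h to compounds (11-point qHTS). Dead-cell protease activity read as luminescence from cell-impermeant AAF-aminoluciferin substrate after 15 min at room temperature.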
# [20] = measured here: PEO1 parental Z-AUC
smiles,measurement,setting,value
CC1=C2[N-][C@H]([C@H](CC(N)=O)[C@@]2(C)CCC(=O)NC[C@@H](C)OP(=O)([O-])O[C@H]2[C@@H](O)[C@@H](n3cnc4cc(C)c(C)cc43)O[C@@H]2CO)[C@]2(C)N=C(C(C)=C3N=C(C=C4N=C1[C@@H](CCC(N)=O)C4(C)C)[C@@H](CCC(N)=O)[C@]3(C)CC(N)=O)[C@@H](CCC(N)=O)[C@]2(C)CC(N)=O.O.[Co+2],Potency,[1],8290 nM (active)
same,Potency,[2],inactive
same,Potency,[3],inactive
same,Potency,[4],inactive
same,Potency,[5],inactive
same,Z-AUC,[6],-0.864 (inactive)
same,Z-AUC,[6]; [20],0.932
same,Z-AUC,[6]; measured here: PEO4 Z-AUC,0.294
same,Potency,[7]; HiBiT,14000 nM (active)
same,"activity change, negative = inhibition",[7]; Viability,-18.1% (inactive)
O=C1CC(c2ccc(O)cc2)Oc2cc(O)ccc21 (stereo unspecified),outcome,[8],inactive
same,Potency,[9],inactive
same,Potency,[10],inactive
same,Potency,[11],inactive
same,Potency,[12],inactive
same,outcome,[13],inactive
same,Potency,[14],inactive
same,Potency,[15],inactive
same,outcome,[16],inactive
same,outcome,[17],inactive
same,outcome,[18],inactive
same,Potency,[19],inactive
O=C(CCCc1ccc2cccnc2n1)NCc1cc(-c2ccc(F)c(C(F)(F)F)c2)no1,Potency,[1],inactive
same,Potency,[2],inactive
same,Potency,[3],inactive
same,Potency,[4],inactive
same,Potency,[5],inactive
same,Z-AUC,[6],-0.51 (inactive)
same,Z-AUC,[6]; [20],-0.432
same,Z-AUC,[6]; measured here: PEO4 Z-AUC,-0.394
C=CCNC1=C2CC(C)CC(OC)C(O)C(C)/C=C(\C)C(OC(N)=O)C(OC)/C=C/C=C(\C)C(=O)NC(=CC1=O)C2=O (stereo unspecified),Potency,[1],58.7 nM (active)
same,Potency,[2],1.32 µM (active)
same,Potency,[3],1320 nM (active)
same,Potency,[4],inactive
same,Z-AUC,[6],-0.25 (inactive)
same,Z-AUC,[6]; [20],-0.657
same,Z-AUC,[6]; measured here: PEO4 Z-AUC,-0.0403
same,Potency,[7]; HiBiT,49.7 nM (active)
Cc1cc(C)c(CNC(=O)c2cc(-c3ccc(N4CCN(C)CC4)nc3)cc3c2c(C)cn3C(C)C)c(=O)[nH]1,Potency,[1],inactive
same,Potency,[2],16.6 µM (active) and 18.6 µM (active)
same,Potency,[3],20900 nM (active)
same,Potency,[4],inactive
same,Potency,[5],12800 nM (active)
same,Z-AUC,[6],-1.15 (inactive) and -0.405 (inactive)
same,Z-AUC,[6]; [20],-1.04 and 0.4
same,Z-AUC,[6]; measured here: PEO4 Z-AUC,-1.52 and 0.0539
same,"activity change, negative = inhibition",[7]; HiBiT,0.953% (inactive)
same,"activity change, negative = inhibition",[7]; Viability,-10.1% (inactive)
C=C1C(=O)O[C@H]2C[C@H](C)C(/C=C/C(C)=O)=CC[C@H]12,Potency,[1],6580 nM (active)
same,Potency,[2],1.48 µM (active)
same,Potency,[3],1320 nM (active)
same,Potency,[4],inactive
same,Potency,[5],inactive
same,Z-AUC,[6],0.205 (inactive)
same,Z-AUC,[6]; [20],-0.357
same,Z-AUC,[6]; measured here: PEO4 Z-AUC,-0.273
same,Potency,[7]; HiBiT,3130 nM (active)
same,"activity change, negative = inhibition",[7]; Viability,64.7% (inactive)
COC1=C2C[C@H](C)C[C@H](OC)[C@H](O)[C@@H](C)/C=C(/C)[C@H](OC(N)=O)[C@@H](OC)/C=C\C=C(\C)C(=O)NC(=CC1=O)C2=O,Potency,[1],2940 nM (active)
same,Potency,[2],inactive
same,Potency,[3],inactive
same,Potency,[4],inactive
same,Potency,[5],inactive
same,Z-AUC,[6],0.322 (inactive)
same,Z-AUC,[6]; [20],0.489
same,Z-AUC,[6]; measured here: PEO4 Z-AUC,0.496
same,Potency,[7]; HiBiT,27.9 nM (active)
CS[C@H]1SC[C@@H]2C(=O)N(C)[C@H](C(C)C)C(=O)OC[C@H](NC(=O)c3cnc4ccccc4n3)C(=O)N[C@H](C)C(=O)N(C)[C@H]1C(=O)N(C)[C@H](C(C)C)C(=O)OC[C@H](NC(=O)c1cnc3ccccc3n1)C(=O)N[C@H](C)C(=O)N2C,Potency,[1],10.4 nM (active)
same,Potency,[2],0.0015 µM (active)
same,Potency,[3],1 nM (active)
same,Potency,[4],inactive
same,Potency,[5],inactive
same,Potency,[6],8.7 nM (active)
same,Z-AUC,[6]; [20],-3.58
same,Z-AUC,[6]; measured here: PEO4 Z-AUC,-3.11
same,Potency,[7]; HiBiT,12.5 nM (active)
same,"activity change, negative = inhibition",[7]; Viability,4.37% (inactive)
C[C@H]1CNC(=O)c2cnn3ccc(nc23)N[C@H](C)c2cc(F)ccc2O1,Potency,[1],1170 nM (active)
same,Potency,[2],1.48 µM (active)
same,Potency,[3],1180 nM (active)
same,Potency,[4],inactive
same,Potency,[5],inactive
same,Potency,[6],1550 nM (active)
same,Z-AUC,[6]; [20],-2.09
same,Z-AUC,[6]; measured here: PEO4 Z-AUC,-2.06
same,Potency,[7]; HiBiT,4430 nM (active)
